Luc counter: counter-screen: inhibitors of Kinase-Glo firefly luciferase. Q27757. Kinase-Glo luciferase, ATP luminescence, 8 min. Potency, µM (highest dose often 38.3 µM), actives largely listed as inhibitors. 200,000 tested, 0.28% active; note: nearly all actives have a fitted effect of over 60% in size
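Compound is pinned into ATP-containing buffer (10 uM ATP, imidazole pH 7.2, 7 mM MgCl2). Kinase-Glo luciferase reagent is then added. Light output is recorded following an 8-min room-temperature incubation.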
FLuc counter: counter-screen for miR-21 project: firefly luciferase inhibitors or activators; P08659; purified FLuc, Km substrates, luminescence inhibition; Potency, µM (highest dose often 57.5 µM), most hits filed as inhibitors; 360,000 tested, 6.9% active; AID 588342; note: nearly all actives have a fitted effect of over 55% in size
Target sequence (P08659 whole entry, looked up): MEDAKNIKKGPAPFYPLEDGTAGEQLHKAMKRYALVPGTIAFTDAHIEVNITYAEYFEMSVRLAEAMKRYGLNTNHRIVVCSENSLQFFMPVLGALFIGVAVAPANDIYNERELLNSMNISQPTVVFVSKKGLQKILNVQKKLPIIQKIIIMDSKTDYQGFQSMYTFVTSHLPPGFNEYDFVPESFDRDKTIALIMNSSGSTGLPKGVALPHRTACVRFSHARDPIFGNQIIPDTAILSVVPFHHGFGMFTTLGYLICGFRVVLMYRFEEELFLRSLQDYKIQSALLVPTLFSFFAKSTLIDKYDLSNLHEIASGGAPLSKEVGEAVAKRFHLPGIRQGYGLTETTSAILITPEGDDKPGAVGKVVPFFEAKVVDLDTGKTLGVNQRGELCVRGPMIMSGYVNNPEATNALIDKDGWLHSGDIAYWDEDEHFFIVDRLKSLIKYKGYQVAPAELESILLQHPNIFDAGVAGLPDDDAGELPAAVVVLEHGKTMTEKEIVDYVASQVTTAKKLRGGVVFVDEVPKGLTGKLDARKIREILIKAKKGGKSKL
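Purified P. pyralis luciferase (10nM final) with 10uM D-luciferin and 10uM ATP (Km levels) in 50mM Tris acetate pH 7.5, 10mM Mg acetate, 0.01% Tween-20, 0.05% BSA; qHTS 6-point titration, ~60 µM downward; luminescence read.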
Rab9 prom act: activators of Rab9 promoter | AID 485297 | Potency, µM (doses to about 9.22 µM), most hits filed as activators | Huh7 Rab9 promoter-luciferase reporter, luminescence, 24 h | 320,000 tested, 2.8% active; note: nearly all actives have a fitted effect of over 60% in size
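Measured in stably transfected Huh7 cells bearing a Rab9 promoter–luciferase construct: 24 h compound treatment at 37 °C, followed by luminescence detection.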
SMN2 splice enh: increases expression of the SMN2 splice variant. HEK293 SMN2-luciferase splicing reporter, luminescence, 30-36 h. Potency, µM (titrated, usually from 46.1 µM), hits mostly activators. 210,000 tested, 2.8% active. AID 1458; note: nearly all actives have a fitted effect of over 55% in size
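HEK293 cells carry an SMN2 […]–luciferase reporter in which exon 7 inclusion puts luciferase in frame. Cells were plated 10-12 h before compound addition, then incubated 30-36 h at 37C. ONE-Glo luminescence was read; sodium butyrate at 4.5 mM final served as control.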
ELG1 genotoxic: genotoxicity induction in ELG1-luciferase HEK293T cells; HEK293T ELG1-luciferase reporter, luminescence, 16 h; Potency, µM (top dose mostly 46 µM), most hits filed as activators; 330,000 tested, 1.3% active; note: nearly all actives have a fitted effect of over 60% in size
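After overnight (16 hr) compound treatment at 37 °C, ELG1-luciferase HEK293T cells were lysed with ONE-Glo; luminescence quantified 30 min later at room temperature.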
NPC1 prom act: activators of NPC1 promoter. 320,000 tested, 2.4% active. Potency, µM (doses to about 9.22 µM), most hits filed as activators. Huh7 NPC1 promoter luciferase reporter, 24 h; note: nearly all actives have a fitted effect of over 60% in size
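Compounds in DMSO were transferred onto Huh7 NPC1-luciferase reporter cells pre-incubated 2 h; after 24 h at 37 °C, Amplite reagent was dispensed and luminescence recorded 10 min later.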
Numbers stand for hits; - = inactive; ? = inconclusive; . = no result shown. In the library only some 7.5% were active in any assay of this set; here they are far more common. Calls come from the whole dose curve; as a rule, active = well fitted curve in the direction sought with a large enough effect; inconclusive = small, poorly fitted or top-dose-only effect, or another doubt; inactive = no such curve, though single readings can be large; an effect the other way counts as inactive or inconclusive.

SMILES | Luc counter | FLuc counter | Rab9 prom act | SMN2 splice enh | ELG1 genotoxic | NPC1 prom act
COCC(C)n1c(C)cc(C(=O)CSc2nnnn2C2CCCC2)c1C (stereo not drawn) | . | 4.26µM | ? | . | ? | ?
CC(C)c1cc(C(=O)N/N=C/c2c[nH]c3ccccc23)n[nH]1 | . | 23.9µM | - | . | - | -
C(=N\N(c1ccccc1)c1ccccc1)/c1ccc2c(c1)OCO2 | - | - | - | - | - | -
Cc1ccoc1C(=O)Nc1ccc2ccccc2c1 | . | 0.38µM | 0.45µM | . | ? | 1µM
CCNc1ncc2nc(-c3cccc(C#N)c3)c(=O)n(C)c2n1 | - | . | . | ? | . | .
CC1=NN(c2ccc(C)cc2)C(=O)/C1=C\C=C\c1ccccc1 | - | ? | - | - | - | -
CNc1cc(CSc2ccc(Cl)cc2)nc(C)n1 | - | 16.9µM | 2.24µM | ? | - | ?
CCOC(=O)c1ccc(NC(=O)/C(C#N)=C/c2ccc(OC)cc2)cc1 | . | - | . | - | . | .
Cc1cc2oc(=O)c(CC(=O)NCCCO)c(C)c2c2occ(C(C)(C)C)c12 | . | 10.7µM | - | . | - | -
Cn1c(=O)n(C)c2cc(NS(=O)(=O)c3ccc(Br)cc3)c(NCc3ccccc3)cc21 | . | ? | . | 7.08µM | . | .
CN(C)S(=O)(=O)c1ccc2c(c1)N(CC(=O)Nc1ccc(F)cc1)C(=O)CS2 | . | - | . | . | . | .
Cc1cccc(NC(=O)CCN2C(=O)c3ccccc3C2=O)c1 | . | - | - | . | - | -
CC(C)c1ccc(/C=N/N2CCCCC2)cc1 | - | 1.5µM | 3.2µM | ? | ? | -
CC1=Nc2ccccc2/C1=C/c1c(N)n2c(S(=O)(=O)C(C)C)nsc2nc1=O | - | 24µM | - | - | - | -
Cc1csc(NC(=O)c2ccc(C(=O)Nc3nc(C)cs3)cc2)n1 | . | - | - | . | - | -
C/C(=N\NC(=O)c1csc(C)c1C)c1ccc(C)s1 | - | ? | ? | ? | ? | ?
O=C(Nc1ccc(OCC(=O)N2CCOCC2)cc1)Nc1cccc(Cl)c1 | - | 12µM | - | . | - | -
C/C=C/C(=O)C[C@H]1CC[C@@H](C)[C@@H](CCO)O1 | - | . | . | - | . | .
O=C(CSc1nncs1)Nc1ccc(N2CCCCC2)cc1 | . | 13µM | - | . | - | -
CSc1ncc(C(=O)Nc2cccc(Cl)c2C)c(-c2ccccc2)n1 | . | - | . | . | . | .
O=C(Cc1ccc(Br)cc1)N/N=C/c1ccc(-c2cccc(C(=O)O)c2)o1 | . | ? | - | . | - | -
CCC(=O)N1CCN(c2ccc(NC(=O)c3ccc([N+](=O)[O-])o3)cc2)CC1 | - | - | - | - | - | -
Cc1coc2c1c(C)cc1oc(=O)c(CC(=O)NCC(=O)O)c(C)c12 | . | ? | - | . | - | -
COc1ccc(-n2ncc3c2ncn2nc(Cc4ccccc4)nc32)cc1 | . | - | . | - | . | .
C=CCSc1nncn1/N=C/c1ccc(OC)cc1 | - | 6.7µM | 2.2µM | 13µM | 21µM | 2.8µM
SMILES | Luc counter | FLuc counter | Rab9 prom act | SMN2 splice enh | ELG1 genotoxic | NPC1 prom act
COc1cccc2cc(-c3ccccc3)c(=O)oc12 | ? | 8.5µM | 2.8µM | 11µM | ? | 2.5µM
Cc1ccc(F)cc1NC(=O)c1ccc(Cn2nc(N3CCN(c4ccccc4)CC3)ccc2=O)o1 | . | - | . | . | . | .
COc1ccccc1C(=O)NC(=S)N1CCc2ccccc21 | - | - | - | - | - | -
CC(C)Sc1ncnc2c1oc1ccccc12 | - | 24µM | - | - | - | -
CCN(CC)c1ccc2cc(-c3nnc(-c4ccccc4)o3)c(=O)oc2c1 | - | ? | ? | 11µM | ? | 2.8µM
O=C1NC(=Nc2cccnc2)S/C1=C\c1cccc(F)c1 | . | 30µM | - | . | - | -
Cc1ccc(-c2cnc(-c3ccccc3C(=O)O)o2)cc1 | . | 13.5µM | ? | . | ? | ?
O=C(Nc1ccc(F)c([N+](=O)[O-])c1)c1ccc2c(c1)OCCO2 | - | 6µM | ? | - | - | -
CCOc1ccc(NC(=O)Cn2c(=O)cc(C)c3c(C)nn(-c4ccc(CC)cc4)c32)cc1 | . | - | . | . | . | .
CCOC(=O)c1ccc(NC(=O)CN2C(=O)C(C)SC(C)C2=O)cc1 (stereo not drawn) | - | ? | - | - | - | -
Cn1c(=O)c2c(c3ccccc31)OC(=O)CC2c1ccc(C(F)(F)F)cc1 (stereo not drawn) | . | ? | . | - | . | .
COc1cc(C(=O)Oc2ccccc2/C=N/NC(=O)c2ccc(Cl)cc2Cl)cc(OC)c1OC | - | ? | ? | ? | - | 3.5µM
COc1ccc(/C=N/Nc2cc(C)nc(-n3nc(C)cc3C)n2)c(OC)c1 | - | 17µM | - | - | ? | -
CCOC(=O)C1CCN(c2ncnc3c2cnn3-c2ccccc2)CC1 | - | ? | - | - | ? | -
CCc1ccc(NC(=S)NC(=O)CC(C)C)cc1 | - | 7.57µM | ? | 8.91µM | ? | ?
COc1ccc(/C=N/Nc2nc(C)cc(-c3ccccc3)n2)cc1OC | . | 13.5µM | - | . | - | -
CCOc1nc(-c2ccccc2)ccc1-c1noc(-c2ccc(C)cc2)n1 | . | - | . | - | . | .
Cc1nn(-c2ccccc2)c(N)c1N=Nc1cccnc1 | - | 13µM | ? | 13µM | 18µM | ?
CCCC(=O)Oc1c(Sc2ccc(Cl)cc2)c(C)nn1-c1ccccc1 | . | 11µM | . | - | . | .
COc1ccc(C(=O)CNc2ccc(C)cc2C)cc1 | . | 12µM | - | . | - | -
N#CCC(=O)Nc1ccc(C(=O)NCc2ccccn2)cc1 | - | - | - | - | - | -
CC(=O)Nc1nc2cc3c(cc2s1)OCO3 | - | 19µM | 4µM | ? | ? | ?
COc1ccccc1N1CCN(C(CNC(=O)C(=O)NCCCN(C)C)c2cccnc2)CC1 (stereo not drawn) | . | - | . | . | . | .
O=C(Nc1ccc(N2CCCC2)cc1)C(Cl)c1ccccc1 (stereo not drawn) | ? | 8.5µM | - | - | - | -
O=C(/C=C/c1ccc(OC2CSC2)cc1)c1ccc(Cl)cc1 | - | 11µM | - | - | - | -
SMILES | Luc counter | FLuc counter | Rab9 prom act | SMN2 splice enh | ELG1 genotoxic | NPC1 prom act
Cc1ccc(OCC(=O)Nc2ccccc2[N+](=O)[O-])c(Br)c1 | - | 2.39µM | 2.82µM | 17.8µM | ? | 3.16µM
Cc1cc(OC(=O)c2ccc(Cl)cc2Cl)c([N+](=O)[O-])c(=O)[nH]1 | . | - | - | . | - | -
Cc1ccc2nc(-c3cc(-c4ccccc4)no3)cn2c1 | . | 0.213µM | 0.251µM | . | 0.259µM | 0.794µM
Cc1cc(C)n(-c2nc(-c3ccc(Cl)cc3)cs2)n1 | - | 5.36µM | 3.55µM | - | ? | ?
COc1ccc(N2CC(NC(=O)c3ccc(S(=O)(=O)N4CCOCC4)cc3)CC2=O)cc1OC (stereo not drawn) | . | - | . | . | . | .
CCc1ccc(NC(=O)N2CCC(N3CCN(Cc4ccc(C)cc4)C(=O)C3=O)CC2)cc1 | . | - | . | . | . | .
COc1cc(NC(=O)CN2C(=O)c3ccccc3Sc3ccc(C(=O)N4CCCC4)cc32)cc(OC)c1 | . | - | . | . | . | .
